{
  "source": "the supplement of paper PMC8728848",
  "binders": {"B1": {"name": "C7A (Sus scrofa) (peptide)", "chain": "KILRGVCKKIMRTFLRRISKKILTGKK"}},
  "test_in_all_cases": "glycan array binding signal (z-score within array); higher = stronger binding",
  "details_in_all_cases": "glycan notation: IUPAC condensed, linker removed; mutation: D21K",
  "key": {"GalNAc3S(b1-4)GlcNAc": {"target": "GalNAc3S(b1-4)GlcNAc", "in_short": "(§1)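 From the Consortium for Functional Glycomics database, 3228 arrays were curated, keeping only those whose protein sequence was available. Binding is given as a within-array Z-score averaged across arrays sharing a protein sequence and across linkers. Negative Z-scores can be read as non-binding.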"}, "GalNAc4S6S(b1-4)GlcNAc": {"target": "GalNAc4S6S(b1-4)GlcNAc", "in_short": "as §1"}, "Glc(a1-6)Glc(a1-6)Glc": {"target": "Glc(a1-6)Glc(a1-6)Glc", "in_short": "as §1"}, "GlcA(b1-3)GlcNAc": {"target": "GlcA(b1-3)GlcNAc", "in_short": "as §1"}, "[1]": {"target": "GlcNAc(b1-2)[GlcNAc(b1-6)]Man(a1-6)[GlcNAc(b1-2)Man(a1-3)]Man(b1-4)GlcNAc(b1-4)GlcNAc", "in_short": "as §1"}, "GlcNAc(b1-3)Gal": {"target": "GlcNAc(b1-3)Gal", "in_short": "as §1"}, "GlcNAc(b1-3)Gal(b1-4)Glc": {"target": "GlcNAc(b1-3)Gal(b1-4)Glc", "in_short": "as §1"}, "[2]": {"target": "GlcNAc(b1-3)Gal(b1-4)GlcNAc", "in_short": "as §1"}, "[3]": {"target": "GlcNAc(b1-3)Gal(b1-4)GlcNAc(b1-3)Gal(b1-4)GlcNAc(b1-2)Man(a1-3)[GlcNAc(b1-3)Gal(b1-4)GlcNAc(b1-3)Gal(b1-4)GlcNAc(b1-2)Man(a1-6)]Man(b1-4)GlcNAc(b1-4)[Fuc(a1-6)]GlcNAc", "in_short": "as §1"}, "[4]": {"target": "GlcNAc(b1-3)Gal(b1-4)GlcNAc(b1-3)Gal(b1-4)GlcNAc(b1-3)Gal(b1-4)GlcNAc(b1-2)[GlcNAc(b1-3)Gal(b1-4)GlcNAc(b1-3)Gal(b1-4)GlcNAc(b1-3)Gal(b1-4)GlcNAc(b1-6)]Man(a1-6)[GlcNAc(b1-3)Gal(b1-4)GlcNAc(b1-3)Gal(b1-4)GlcNAc(b1-3)Gal(b1-4)GlcNAc(b1-2)Man(a1-3)]Man(b1-4)GlcNAc(b1-4)[Fuc(a1-6)]GlcNAc", "in_short": "as §1"}, "[5]": {"target": "GlcNAc(b1-3)Gal(b1-4)GlcNAc(b1-3)Gal(b1-4)GlcNAc(b1-3)Gal(b1-4)GlcNAc(b1-3)Gal(b1-4)GlcNAc(b1-2)[GlcNAc(b1-3)Gal(b1-4)GlcNAc(b1-3)Gal(b1-4)GlcNAc(b1-3)Gal(b1-4)GlcNAc(b1-3)Gal(b1-4)GlcNAc(b1-6)]Man(a1-6)[GlcNAc(b1-3)Gal(b1-4)GlcNAc(b1-3)Gal(b1-4)GlcNAc(b1-3)Gal(b1-4)GlcNAc(b1-3)Gal(b1-4)GlcNAc(b1-2)Man(a1-3)]Man(b1-4)GlcNAc(b1-4)[Fuc(a1-6)]GlcNAc", "in_short": "as §1"}, "[6]": {"target": "GlcNAc(b1-3)Gal(b1-4)GlcNAc(b1-6)[GlcNAc(b1-3)Gal(b1-3)]GalNAc", "in_short": "as §1"}, "[7]": {"target": "GlcNAc(b1-3)[GlcNAc(b1-4)][GlcNAc(b1-6)]GlcNAc", "in_short": "as §1"}, "[8]": {"target": "GlcNAc(b1-3)[GlcNAc(b1-6)]Gal(b1-4)GlcNAc", "in_short": "as §1"}, "[9]": {"target": "Neu5Ac(a2-3)Gal(b1-3)GlcNAc6S", "in_short": "as §1"}, "[10]": {"target": "Neu5Ac(a2-3)Gal(b1-4)GlcNAc(b1-3)Gal(b1-4)GlcNAc(b1-3)GalNAc", "in_short": "as §1"}, "[11]": {"target": "Neu5Ac(a2-3)Gal(b1-4)GlcNAc(b1-3)GalNAc", "in_short": "as §1"}, "[12]": {"target": "Neu5Ac(a2-6)Gal(b1-4)GlcNAc(b1-2)Man", "in_short": "as §1"}, "[13]": {"target": "Neu5Ac(a2-6)Gal(b1-4)GlcNAc(b1-2)Man(a1-3)[Neu5Ac(a2-3)Gal(b1-4)GlcNAc(b1-2)Man(a1-6)]Man(b1-4)GlcNAc(b1-4)GlcNAc", "in_short": "as §1"}, "[14]": {"target": "Neu5Ac(a2-6)Gal(b1-4)GlcNAc(b1-2)Man(a1-3)[Neu5Ac(a2-6)Gal(b1-4)GlcNAc(b1-2)Man(a1-6)]Man(b1-4)GlcNAc(b1-4)GlcNAc", "in_short": "as §1"}, "[15]": {"target": "Neu5Ac(a2-6)Gal(b1-4)GlcNAc(b1-2)[Neu5Ac(a2-6)Gal(b1-4)GlcNAc(b1-6)]Man(a1-6)[Neu5Ac(a2-6)Gal(b1-4)GlcNAc(b1-2)Man(a1-3)][GlcNAc(b1-4)]Man(b1-4)GlcNAc(b1-4)GlcNAc", "in_short": "as §1"}, "[16]": {"target": "Neu5Ac(a2-6)Gal(b1-4)GlcNAc(b1-3)Gal(b1-4)GlcNAc(b1-3)Gal(b1-4)GlcNAc", "in_short": "as §1"}, "[17]": {"target": "Neu5Ac(a2-6)Gal(b1-4)GlcNAc(b1-3)Gal(b1-4)GlcNAc(b1-3)GalNAc", "in_short": "as §1"}, "[18]": {"target": "Neu5Ac(a2-6)Gal(b1-4)GlcNAc(b1-3)GalNAc", "in_short": "as §1"}, "[19]": {"target": "Neu5Ac(a2-8)Neu5Ac(a2-3)Gal(b1-3)GalNAc(b1-4)[Neu5Ac(a2-8)Neu5Ac(a2-3)]Gal(b1-4)Glc", "in_short": "as §1"}},
  "note": "The entries come from a sample that favours the strongest signals as a whole.",
  "data": [
    {"binder": "B1", "values": [
      {"measurement": "glycan array binding signal (z-score)", "setting": "GalNAc3S(b1-4)GlcNAc", "value": 0.857},
      {"measurement": "glycan array binding signal (z-score)", "setting": "GalNAc4S6S(b1-4)GlcNAc", "value": 2.43},
      {"measurement": "glycan array binding signal (z-score)", "setting": "Glc(a1-6)Glc(a1-6)Glc", "value": -0.06},
      {"measurement": "glycan array binding signal (z-score)", "setting": "GlcA(b1-3)GlcNAc", "value": 0.609},
      {"measurement": "glycan array binding signal (z-score)", "setting": "[1]", "value": -0.74},
      {"measurement": "glycan array binding signal (z-score)", "setting": "GlcNAc(b1-3)Gal", "value": -1.53},
      {"measurement": "glycan array binding signal (z-score)", "setting": "GlcNAc(b1-3)Gal(b1-4)Glc", "value": -0.83},
      {"measurement": "glycan array binding signal (z-score)", "setting": "[2]", "value": -0.565},
      {"measurement": "glycan array binding signal (z-score)", "setting": "[3]", "value": 2.43},
      {"measurement": "glycan array binding signal (z-score)", "setting": "[4]", "value": 2.39},
      {"measurement": "glycan array binding signal (z-score)", "setting": "[5]", "value": 2.49},
      {"measurement": "glycan array binding signal (z-score)", "setting": "[6]", "value": -0.629},
      {"measurement": "glycan array binding signal (z-score)", "setting": "[7]", "value": -0.24},
      {"measurement": "glycan array binding signal (z-score)", "setting": "[8]", "value": 0.238},
      {"measurement": "glycan array binding signal (z-score)", "setting": "[9]", "value": 1.71},
      {"measurement": "glycan array binding signal (z-score)", "setting": "[10]", "value": 2.25},
      {"measurement": "glycan array binding signal (z-score)", "setting": "[11]", "value": 0.438},
      {"measurement": "glycan array binding signal (z-score)", "setting": "[12]", "value": -0.792},
      {"measurement": "glycan array binding signal (z-score)", "setting": "[13]", "value": 0.295},
      {"measurement": "glycan array binding signal (z-score)", "setting": "[14]", "value": 0.295},
      {"measurement": "glycan array binding signal (z-score)", "setting": "[15]", "value": 0.348},
      {"measurement": "glycan array binding signal (z-score)", "setting": "[16]", "value": 0.41},
      {"measurement": "glycan array binding signal (z-score)", "setting": "[17]", "value": 0.528},
      {"measurement": "glycan array binding signal (z-score)", "setting": "[18]", "value": 1.32},
      {"measurement": "glycan array binding signal (z-score)", "setting": "[19]", "value": -0.48}
    ]}
  ]
}
